Results on one compound are retold here after PubChem BioAssay (NCATS).

Results filed as inconclusive are left out. The source made the active and inactive calls. Unless noted, the call rests on the fitted dose curve; in most records, active means well fitted curve in the direction sought with a large enough effect; inconclusive means small, poorly fitted or top-dose-only effect, or another doubt; inactive means no such curve, though single readings can be large; an effect the other way counts as inactive or inconclusive.

Experiment [1] in a line: qHTS assay for small molecule antagonists of peroxisome proliferator-activated receptor delta signaling (AID 588535).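 Further: cells co-treated with a PPAR-delta agonist as stimulator during compound exposure.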 The following applies: HEK293T PPARd-UAS-bla, beta-lactamase FRET ratio, 18 h; 460 nm channel. The method, boiled down:
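Inhibition of PPAR-delta response element-driven beta-lactamase expression is measured in HEK293T cells exposed to a compound titration series for 18 hrs at 37 C. Half-maximal inhibition comes from Hill equation fitting.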

The target in experiment [2] is Peroxisome proliferator-activated receptor gamma (Homo sapiens) (UniProt P37231). The experiment can be described thus: qHTS assay for small molecule agonists of peroxisome proliferator-activated receptor gamma signaling (AID 588536; active means well fitted curve in the direction sought with a large enough effect in the signal ratio, with a control signal flat, not every such curve was filed as active; the % refers to the signal ratio;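 further: 0% = DMSO basal wells and 100% = rosiglitazone at 2 µM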). The following applies: HEK293 PPARg-UAS-bla, beta-lactamase ratio, 16 h, percent of rosiglitazone response, DMSO as zero; series mostly up to 76.7 µM. The method, boiled down:
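Using GeneBLAzer HEK293 cells, response was quantified by CCF4 fluorescence and normalized between basal DMSO (0%) and rosiglitazone 2 uM (100%); curves yielded half-maximal stimulation concentration and efficacy.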
(In general: qHTS replaces the single test concentration by a dilution series.)

Experiment [3] concerns the target Vitamin D3 receptor (Homo sapiens) (UniProt P11473). The experiment can be described thus: qHTS assay for small molecule antagonists of vitamin D receptor signaling (AID 588541; calls by dose curve;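 further: receptor activated by calcitriol during compound treatment; on the % scale 0 is the no-effect control and ±100 the full control effect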). The conditions noted are these: HEK293T VDR-UAS-bla, beta-lactamase ratio, antagonist mode; series mostly up to 76.7 µM. The essentials:
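VDR-UAS-bla HEK293T cells (2000/well, 2% charcoal-stripped FBS) were treated with titrated compounds plus 1-alpha,25-dihydroxyvitamin D3 (50 nM or 3 nM final) for 16 h at 37 C. CCF4 beta-lactamase fluorescence was read; Hill fits gave IC50.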

Experiment [4] shares this target. The experiment can be described thus: qHTS assay for small molecule agonists of vitamin D receptor signaling (AID 588543; calls by dose curve;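 further: 0% = DMSO basal and 100% = reference agonist control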). The following applies: HEK293T VDR-UAS-bla, beta-lactamase ratio, 16 h; series mostly up to 76.8 µM. The method, boiled down:
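GeneBLAzer VDR-UAS-bla HEK293T cells in 2% charcoal-stripped FBS medium were dosed with compound titrations for 16 h at 37 °C; CCF4 β-lactamase readout (405 nm ex, 460/530 nm em). EC50 and efficacy from Hill fits, normalized to 50 nM calcitriol (100%) and DMSO (0%).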

Experiment [5] in a line: qHTS assay for small molecule agonists of retinoid X receptor alpha signaling (AID 588544; calls by dose curve;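 on activation: 0% = DMSO basal wells and 100% = reference agonist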). The following applies: HEK293T RXRa-UAS-bla, beta-lactamase reporter, 18 h; 530 nm emission.
The target in experiment [6] is Retinoic acid receptor RXR-alpha (Homo sapiens) (UniProt P19793). The experiment is described as above. The conditions noted are these: HEK293T RXRa-UAS-bla, beta-lactamase reporter, 18 h; series mostly up to 76.7 µM.
Experiment [7] addresses Thyroid hormone receptor beta (Homo sapiens) (UniProt P10828). The experiment can be described thus: qHTS assay for small molecule agonists of thyroid hormone receptor beta signaling (AID 588545; calls by dose curve;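 further: 0% = DMSO only and 100% = 10 nM T3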). The conditions noted are these: TR-UAS-bla GripTite HEK 293, beta-lactamase ratio, agonist mode, 18 h, percent of T3 response, DMSO as zero; series mostly up to 76.7 µM. The method, boiled down:
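Compounds were tested as agonists in TR-UAS-bla-GripTite HEK 293 cells. After 18 hrs at 37 C, CCF4 substrate was added and fluorescence read after 2 hrs at room temperature.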

A short description of experiment [8]: qHTS assay for small molecule antagonists of retinoid X receptor alpha signaling (AID 588546; active means well fitted inhibition curve with a large enough effect in the signal ratio, with a control signal flat, not every such curve was filed as active; the % refers to the signal ratio;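 further: cells stimulated with 9-cis-retinoic acid as agonist; on the % scale 0 is the no-effect control and ±100 the full control effect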). The conditions noted are these: HEK293T RXRa-UAS-bla, beta-lactamase ratio, antagonist mode; measured here: W530 green channel, cytotoxicity proxy. The method, boiled down:
(§1)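 Beta-lactamase reporter inhibition, read as CCF4 fluorescence ratio (ex 405, em 460/530 nm) after 2 h at RT. HEK293T UAS-bla cells, 2500/well, were stimulated with 9-cis-RA at 500 or 100 nM final alongside test compound for 18 h at 37 C.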

Experiment [9] deals with Retinoic acid receptor RXR-alpha (Homo sapiens) (UniProt P19793). Described as above. The conditions noted are these: HEK293T RXRa-UAS-bla, beta-lactamase ratio, antagonist mode. The method, boiled down: as §1
The target in experiment [10] is Thyroid hormone receptor beta (Homo sapiens) (UniProt P10828). Kind of experiment: qHTS assay for small molecule antagonists of thyroid hormone receptor beta signaling (AID 588547; active means well fitted inhibition curve with a large enough effect in the signal ratio, with a control signal flat, not every such curve was filed as active; the % refers to the signal ratio;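 further: cells stimulated with 0.4 nM T3 agonist during compound exposure; on the % scale 0 is the no-effect control and ±100 the full control effect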). The following applies: TR-UAS-bla HEK293, beta-lactamase ratio, antagonist mode, 18 h. The essentials: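 TR-UAS-bla GripTite HEK293 cells in 2% charcoal/dextran FBS medium were preincubated 4 h at 37 C, given compound (0.59 nM to 92 uM) plus 0.4 nM T3 (final) for 18 h, then CCF4 for 2 h at RT; Hill fit gave IC50.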

A short description of experiment [11]: qHTS assay for small molecule agonists of the antioxidant response element (ARE) signaling pathway (AID 651741; active means well fitted activation curve with a large enough effect in the signal ratio; the % refers to the signal ratio; further: % of control where 0% means no effect). The following applies: HepG2 ARE-bla reporter, beta-lactamase FRET ratio, 16 h; series mostly up to 96 µM. The essentials:
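Reporter: beta-lactamase under ARE, stably in HepG2. Exposure: 16 h, 37 C, compounds delivered in DMSO by pin tool after 5 h cell preincubation. Readout: FRET substrate fluorescence after 2 h at RT.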

Experiment [12] in a line: qHTS assay for small molecule activators of the nuclear factor-kappa B (NF-kB) signaling pathway (AID 651749; active means well fitted activation curve with a large enough effect in the signal ratio; the % refers to the signal ratio; further: % of control where 0% means no effect). The conditions noted are these: NF-kB-bla ME-180 cells, beta-lactamase FRET ratio, 16 h; stronger effect = higher value. The essentials: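 Human ME-180 cervical cells with an NF-kB-bla construct; compounds added via 23 nL pin transfer, DMSO as vehicle; incubation 16 hr. Reporter activity measured by FRET disruption.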

Experiment [13] in a line: qHTS assay for environmental chemicals that activate the Aryl hydrocarbon Receptor (AhR) signaling pathway (AID 651777). Further: % of control where 0% means no effect; nearly all actives have a fitted effect of over 15% in size. The conditions noted are these: 1A2-DRE human hepatoma cells, luciferase, 24 h; activation: stronger effect = higher value. The essentials:
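Luminescence read-out: One-Glo added for 30 min at RT after 24 hr compound treatment (37 C, 5% CO2) of human hepatoma cells expressing a DRE/CYP1A2 promoter–luciferase reporter; increased signal indicates AhR activation.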

For experiment [14], the target named is Peroxisome proliferator-activated receptor alpha (Homo sapiens) (UniProt Q07869). The experiment can be described thus: qHTS assay for small molecule agonists of the peroxisome proliferator-activated receptor alpha (PPARalpha) signaling pathway (AID 651778). Further: % of control where 0% means no effect. The following applies: PathHunter PPARalpha complementation, chemiluminescence, 6 h; max response: stronger effect = higher value. The essentials: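 Cells plated at 2,000/well and held overnight at 37 C, 5% CO2, then compound added by pin tool for 6 hr; after PathHunter detection reagent and 60 min at room temperature, chemiluminescence from enzyme complementation was read.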

Experiment [15] in a line: qHTS assay for small molecule agonists of the antioxidant response element (ARE) signaling pathway measured by Nrf2-dependant transcriptional activity (AID 720636; active means well fitted curve in the direction sought with a large enough effect in the repeat runs; an effect the other way counts as inactive or inconclusive;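 further: HepG2 cells with an ARE-driven luciferase reporter; % of control where 0% means no effect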). The following applies: ARE-luc HepG2, Nrf2 luciferase reporter, 16 h; series mostly up to 92.4 µM. The essentials:
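HepG2 ARE-luc reporter line, 1% dialyzed FBS; 6 hr attachment at 37 C, compound pinned in, 16 hr at 37 C/5% CO2; ONE-Glo, 30 min RT, luminescence read.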

Experiment [16] is described as follows: qHTS assay for small molecule agonists of the antioxidant response element (ARE) signaling pathway measured by Nrf2-dependant transcriptional activity - cell viability counter screen (AID 720653; active means well fitted curve in the direction sought with a large enough effect in the repeat runs; an effect the other way counts as inactive or inconclusive; further: on the % scale 0 is the no-effect control and ±100 the full control effect). The following applies: ARE-bla HepG2 viability, CellTiter-Glo ATP luminescence, 16 h; max response: stronger effect = lower value. The method, boiled down:
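ARE-bla HepG2 cells (2,000/well) rested 5 hrs at 37C/5% CO2, then exposed to compounds in DMSO for 16 hrs. Viability was read in the same wells as intracellular ATP by luminescence, 30 min at room temperature after reagent addition.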

Experiment [17] can be described thus: qHTS assay for cell viability of HEK293 cells (AID 743288). Further: on the % scale 0 is the no-effect control and ±100 the full control effect; nearly all actives have a fitted effect of over 50% in size. The conditions noted are these: ATP luminescence (CellTiter-Glo), 18 h; max response: stronger effect = lower value. The essentials: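 After 18 h compound exposure at 37 C, parental HEK293 cells (2,000/well) are lysed with CellTiter-Glo and luminescence is read following 30 min at room temperature.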
Experiment [18] is described as follows: qHTS assay for cell viability of the p53RE-bla HCT-116 cell line (AID 743292). Further: on the % scale 0 is the no-effect control and ±100 the full control effect; nearly all actives have a fitted effect of over 55% in size. The following applies: p53RE-bla HCT-116 viability, ATP luminescence, 16 h; series mostly up to 95 µM. The essentials:
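Luminescent ATP quantitation (CellTiter-Glo) served as the viability read-out; reagent was added after 16 h compound exposure at 37 C and read after 30 min at room temperature. Cells: p53RE-bla HCT-116, 4,000 per well.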

Experiment [19] deals with Nuclear receptor subfamily 1 group I member 2 (Rattus norvegicus) (UniProt Q9R1A7). Kind of experiment: qHTS assay for small molecule activators of the rat pregnane X receptor (rPXR) signaling pathway (AID 651751; call rule not given here; further: 0% is about no effect). The conditions noted are these: rPXR reporter cells, luciferase (One-Glo), 24 h.
Experiment [20] is described as follows: qHTS assay for small molecule activators of the human pregnane X receptor (PXR) signaling pathway (AID 720659; call rule not given here; further: 0% is about no effect). The conditions noted are these: DPX-2 HepG2 CYP3A4-luciferase, 24 h; series mostly up to 92.3 µM.

Retinoic acid receptor RXR-alpha (Homo sapiens), sequence (P19793 whole entry, looked up): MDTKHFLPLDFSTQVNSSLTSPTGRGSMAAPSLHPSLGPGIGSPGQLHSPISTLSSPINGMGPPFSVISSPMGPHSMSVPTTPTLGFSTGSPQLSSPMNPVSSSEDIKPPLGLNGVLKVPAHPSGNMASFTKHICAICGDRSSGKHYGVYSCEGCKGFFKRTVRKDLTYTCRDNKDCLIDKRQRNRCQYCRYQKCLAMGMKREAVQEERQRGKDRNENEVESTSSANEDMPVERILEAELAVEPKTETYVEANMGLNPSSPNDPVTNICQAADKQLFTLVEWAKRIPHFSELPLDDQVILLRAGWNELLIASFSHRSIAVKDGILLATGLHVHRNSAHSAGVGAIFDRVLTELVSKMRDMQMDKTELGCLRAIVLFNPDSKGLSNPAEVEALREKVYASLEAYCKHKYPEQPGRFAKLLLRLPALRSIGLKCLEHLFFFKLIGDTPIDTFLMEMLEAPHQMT
Vitamin D3 receptor (Homo sapiens), sequence (P11473 whole entry, looked up): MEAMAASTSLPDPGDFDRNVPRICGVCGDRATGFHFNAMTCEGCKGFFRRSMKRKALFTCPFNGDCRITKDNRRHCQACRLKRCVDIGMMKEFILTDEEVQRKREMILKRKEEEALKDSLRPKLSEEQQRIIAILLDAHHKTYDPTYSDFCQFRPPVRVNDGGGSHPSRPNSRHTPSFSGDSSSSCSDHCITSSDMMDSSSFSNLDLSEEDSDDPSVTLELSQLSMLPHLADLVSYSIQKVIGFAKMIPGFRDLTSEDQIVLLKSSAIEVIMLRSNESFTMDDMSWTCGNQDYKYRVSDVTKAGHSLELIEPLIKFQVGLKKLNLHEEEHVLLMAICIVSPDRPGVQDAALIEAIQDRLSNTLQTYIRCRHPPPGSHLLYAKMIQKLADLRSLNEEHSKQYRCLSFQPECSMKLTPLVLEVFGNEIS
Thyroid hormone receptor beta (Homo sapiens), sequence (P10828 whole entry, looked up): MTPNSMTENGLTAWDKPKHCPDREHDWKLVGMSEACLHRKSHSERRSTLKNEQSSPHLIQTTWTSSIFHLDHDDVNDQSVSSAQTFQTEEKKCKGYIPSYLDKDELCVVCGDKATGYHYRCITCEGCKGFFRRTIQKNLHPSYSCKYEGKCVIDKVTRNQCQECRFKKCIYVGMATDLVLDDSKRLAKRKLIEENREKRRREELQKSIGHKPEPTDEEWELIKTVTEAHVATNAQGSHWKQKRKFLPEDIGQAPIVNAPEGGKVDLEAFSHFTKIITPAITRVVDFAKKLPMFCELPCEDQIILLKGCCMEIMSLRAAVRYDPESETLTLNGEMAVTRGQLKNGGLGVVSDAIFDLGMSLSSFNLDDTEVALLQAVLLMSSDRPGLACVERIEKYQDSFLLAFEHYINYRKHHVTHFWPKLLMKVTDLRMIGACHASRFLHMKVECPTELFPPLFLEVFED
Nuclear receptor subfamily 1 group I member 2 (Rattus norvegicus), sequence (Q9R1A7 whole entry, looked up): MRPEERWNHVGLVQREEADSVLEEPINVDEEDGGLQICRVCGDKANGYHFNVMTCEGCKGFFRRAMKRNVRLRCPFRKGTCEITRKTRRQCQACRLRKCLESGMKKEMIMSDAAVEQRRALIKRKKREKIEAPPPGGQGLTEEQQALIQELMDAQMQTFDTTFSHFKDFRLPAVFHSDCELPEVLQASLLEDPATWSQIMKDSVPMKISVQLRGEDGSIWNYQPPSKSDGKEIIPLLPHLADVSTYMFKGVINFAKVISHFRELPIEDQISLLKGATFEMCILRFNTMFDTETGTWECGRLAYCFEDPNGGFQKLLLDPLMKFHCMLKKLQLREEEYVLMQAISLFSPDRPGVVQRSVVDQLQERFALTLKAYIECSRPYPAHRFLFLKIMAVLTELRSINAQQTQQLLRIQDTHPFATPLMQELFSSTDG
Peroxisome proliferator-activated receptor alpha (Homo sapiens), sequence (Q07869 whole entry, looked up): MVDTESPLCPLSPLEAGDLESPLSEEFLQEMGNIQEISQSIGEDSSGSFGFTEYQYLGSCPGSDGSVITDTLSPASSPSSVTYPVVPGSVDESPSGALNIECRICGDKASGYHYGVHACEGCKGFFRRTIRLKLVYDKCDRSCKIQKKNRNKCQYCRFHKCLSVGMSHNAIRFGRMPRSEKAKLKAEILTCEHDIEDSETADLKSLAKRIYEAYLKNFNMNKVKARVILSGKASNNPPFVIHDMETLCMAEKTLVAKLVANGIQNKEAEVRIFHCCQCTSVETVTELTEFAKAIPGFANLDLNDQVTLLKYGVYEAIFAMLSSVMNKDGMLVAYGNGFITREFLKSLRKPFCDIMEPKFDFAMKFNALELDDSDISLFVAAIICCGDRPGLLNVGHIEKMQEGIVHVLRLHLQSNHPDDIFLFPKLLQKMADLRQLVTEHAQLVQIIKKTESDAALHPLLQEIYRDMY
Peroxisome proliferator-activated receptor gamma (Homo sapiens), sequence (P37231 whole entry, looked up): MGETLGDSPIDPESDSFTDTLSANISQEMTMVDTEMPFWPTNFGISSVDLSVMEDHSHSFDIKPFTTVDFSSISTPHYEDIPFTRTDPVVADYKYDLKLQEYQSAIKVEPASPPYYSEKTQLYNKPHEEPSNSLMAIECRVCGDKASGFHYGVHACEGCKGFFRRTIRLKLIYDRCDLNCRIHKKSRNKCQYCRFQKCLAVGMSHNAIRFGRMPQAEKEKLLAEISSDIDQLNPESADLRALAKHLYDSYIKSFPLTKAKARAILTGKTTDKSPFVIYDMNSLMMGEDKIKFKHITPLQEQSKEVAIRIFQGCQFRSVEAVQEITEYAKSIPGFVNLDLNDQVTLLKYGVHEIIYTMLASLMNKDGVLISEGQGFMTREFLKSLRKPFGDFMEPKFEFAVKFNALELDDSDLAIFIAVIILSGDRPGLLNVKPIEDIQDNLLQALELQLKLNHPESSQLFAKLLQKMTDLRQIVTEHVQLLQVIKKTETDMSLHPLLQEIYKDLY

For the compound `CC1CCC(C(C)C)C(O)C1` (stereo not given), the max response in experiment [1] was 8.18%; in experiment [5], -16.3%; in experiment [8] it was -12.2%; in experiment [9], 5.79% (inactive); in [14], -0.619% (inactive); in experiment [16], 1.08% (inactive). Also, the max response in [17] was -1.68% (inactive); in experiment [19] it was -4.79% (inactive). The result in experiment [2], in [4], in experiment [6], in experiment [7] and in experiment [20] was inactive. The Potency entry in [3], in [11], in experiment [15] and in experiment [18] was “inactive” in each case. Further, the activity change % (negative = inhibition) in experiment [10] was -1.02% (inactive). The values for the activation in experiment [12] and in [13] were -2.43% (inactive) and -1.72% (inactive), respectively.
